Measured values from PubChem BioAssay (NCATS).
Some of the results follow. Records with an inconclusive call do not appear. The source made the active and inactive calls. Calls follow the shape of the dose curve; as a rule, active = well fitted inhibition curve with a large enough effect; inconclusive = small, poorly fitted or top-dose-only effect, or another doubt; inactive = no such curve, though single readings can be large or run the other way.

biological target: DNA polymerase kappa (Homo sapiens) (UniProt Q9UBT6); test: qHTS for Inhibitors of Polymerase Kappa: Confirmatory Assay for Cherry-picked Compounds (AID 720501); settings: purified Pol-kappa, fluorescent strand-displacement substrate
Sequence (Q9UBT6 whole entry, looked up): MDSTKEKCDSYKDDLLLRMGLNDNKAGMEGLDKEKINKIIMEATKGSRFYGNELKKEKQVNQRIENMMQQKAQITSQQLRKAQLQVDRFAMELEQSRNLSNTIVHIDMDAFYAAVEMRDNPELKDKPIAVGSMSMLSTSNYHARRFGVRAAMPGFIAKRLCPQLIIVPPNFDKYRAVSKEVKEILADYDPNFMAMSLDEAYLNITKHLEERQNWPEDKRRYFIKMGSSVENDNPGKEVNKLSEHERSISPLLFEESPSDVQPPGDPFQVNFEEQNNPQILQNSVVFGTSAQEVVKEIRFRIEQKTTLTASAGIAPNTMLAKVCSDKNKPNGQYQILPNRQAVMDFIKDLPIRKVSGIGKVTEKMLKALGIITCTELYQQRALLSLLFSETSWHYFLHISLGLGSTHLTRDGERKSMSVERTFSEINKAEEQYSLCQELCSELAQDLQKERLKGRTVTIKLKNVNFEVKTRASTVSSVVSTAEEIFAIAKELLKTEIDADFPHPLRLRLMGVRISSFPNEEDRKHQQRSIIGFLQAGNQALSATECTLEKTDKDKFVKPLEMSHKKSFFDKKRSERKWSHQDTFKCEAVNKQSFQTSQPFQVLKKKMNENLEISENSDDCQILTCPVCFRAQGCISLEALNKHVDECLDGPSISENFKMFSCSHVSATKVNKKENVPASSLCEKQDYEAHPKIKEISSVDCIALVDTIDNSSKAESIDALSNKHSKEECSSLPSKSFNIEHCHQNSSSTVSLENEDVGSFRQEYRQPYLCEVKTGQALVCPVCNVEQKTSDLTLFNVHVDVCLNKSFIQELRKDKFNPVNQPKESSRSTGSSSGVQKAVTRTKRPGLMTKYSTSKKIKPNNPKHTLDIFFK
Source text: The processing and repair of DNA inter-strand crosslinks (ICL) in eukaryotic cells are extremely complex, potentially involving multiple DNA repair and damage tolerance pathways, including homologous recombination, nucleotide excision repair, translesion synthesis (TLS), and cell cycle checkpoints. […] A 1536-well format, fluorescence based, high-throughput screen (AID 588579) was developed in collaboration with the Oregon Health & Science University to screen for inhibitors of the Pol-kappa enzyme. This assay was used to validate the activity of the selected compounds from the primary screen against the human Pol-kappa. Inhibition is the desired outcome for this assay. NIH Chemical Genomics Center [NCGC] NIH Molecular Libraries Probe Centers Network [MLPCN] MLPCN Grant: MH094179 Assay Submitter (PI): Stephen Lloyd, Oregon Health & Science University
Three microliters of reagents (buffer in column 3 and 4 as negative control and 10 nM Pol-kappa in columns 1, 2, and 5-48) were dispensed into a 1536-well black solid-bottom plate. Compounds (23 nL) were transferred via Kalypsys pin tool equipped with 1536-pin array. The plates were then incubated for 15 min at room temperature, and 1 uL of substrate was added to start the reaction for a final concentration of 50 nM. The substrate was made by the annealing of unlabeled oligodeoxynucleotide primer (59-[…]-39) and TAMRA-labeled reporter strand (59-[…]-6-TAMRA-39) to oligodeoxynucleotide template labeled with BHQ-2 (59-BHQ-2-[…]-39) described in detail at the Yamanaka et.al. (PLOS, 2012) reference paper. The assay plates were initially read after 0 min and again after 10 min of kinetic reaction using the PerkinElmer Viewlux reader equipped with 525 nm excitation and 598 nm emission filters.
Potency is read from the fitted curve at half-maximal effect.

Potency, active:
NC(CSC(c1ccccc1)(c1ccccc1)c1ccc(-c2ccccc2)cc1)C(=O)O (stereo not given) 67 µM
COc1cc(/C=C2/C(=O)NN(c3ccc(F)cc3)C2=O)cc([N+](=O)[O-])c1O 37.7 µM
O=C(c1cc2c(s1)CCC2)N1CCN(c2ccccc2)CC1 42.3 µM
CCOc1ccccc1/C=c1\sc2nc(-c3ccco3)nn2c1=O 47.4 µM
COCCNC(=O)Nc1ccc2nc(-c3ccco3)c(-c3ccco3)nc2c1 3.77 µM
O=C(O)C(c1ccccc1)N1C(=O)/C(=C\c2ccc(-c3cccc(Cl)c3)o2)SC1=S (stereo not given) 29.9 µM
O=C(O)C1CCN(c2ccc([N+](=O)[O-])cc2[N+](=O)[O-])CC1 42.3 µM
O=C1NN(c2ccccc2)C(=O)/C1=C/c1ccc(-c2cccc(C(=O)O)c2)o1 16.8 µM
CN(C)CCNC(=O)c1ccc(Cl)c2cc3ccccc3nc12 21.2 µM
Cc1cc(/C=C2\SC(=O)N(C)C2=O)c(C)n1-c1cccc(C(=O)O)c1 9.47 µM
COc1ccc(CNC(=O)c2nnn(CC(=O)Nc3cc(C)cc(C)c3)c2N)cc1 47.4 µM
COc1ccc2[nH]c3c(C)c4cc[n+](C)cc4c(C)c3c2c1 1.34 µM
CCOc1cccc2c1N[C@@H](c1ccc(C(=O)O)cc1)[C@H]1CC=C[C@@H]21 2.38 µM
O=C(O)c1ccc(NS(=O)(=O)c2ccc3c(c2)C(=O)c2cc(S(=O)(=O)Nc4ccc(C(=O)O)cc4)ccc2-3)cc1 16.8 µM
COc1ccccc1C(=O)N/C(=C/c1ccco1)C(=O)Nc1ccc(C(=O)O)cc1 15 µM
Cc1ccc(-c2nc(SCc3ccc(Br)cc3)n3[nH]c(=O)cc3n2)cc1 16.8 µM
Cc1ccc2cc(/C=N/Nc3ccc(C(=O)O)cc3)c(Cl)nc2c1 26.7 µM
Cc1ccc(-c2nn(-c3ccccc3)cc2/C=C2\SC(=S)N(CCCCCC(=O)O)C2=O)o1 33.6 µM
CCc1nc2cccnc2n1-c1ccc(C(=O)O)cc1 18.9 µM
O=C1COc2c1ccc(O)c2O 6.7 µM
